More than one record can exist for a structure, and the calls need not agree. Active and inactive are the calls of the source. The calls were made as follows: active = hit-call score of the fitted dose curve at least 0.9, where 1 is the maximum; inactive = score below 0.9.

Details in all cases: mRNA level, 48 h; actives raise or lower the signal
Read-out in assay [1]: Pro-epidermal growth factor (Homo sapiens) (UniProt P01133)
Briefly: LTEA_HepaRG_EGF: Life Technologies and Expression Analysis (LTEA) Assay for Epidermal growth factor (EGF) using HepaRG (AID 2283489). The procedure, abridged:
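qRT-PCR readout of EGF transcript after 48 h chemical exposure of HepaRG cells; eight concentrations from 100 uM down in half-log steps, duplicate wells, 0.5% DMSO vehicle. Bidirectional curve fitting against DMSO baseline.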

Read-out in assay [2]: Early growth response protein 1 (EGR1) transcription factor, EGR1 (gene 1958)
Briefly: LTEA_HepaRG_EGR1: Life Technologies and Expression Analysis (LTEA) Assay for Early growth response protein 1 (EGR1) transcription factor using HepaRG (AID 2283490). The procedure, abridged: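 Differentiated HepaRG cells in serum-free induction medium exposed 48 hours, duplicate, to 8 half-log concentrations up to 100 uM in 0.5% DMSO. EGR1 mRNA measured by TaqMan qRT-PCR, normalized to ACTB, GAPDH, POLR2A; bidirectional fit versus DMSO.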

Read-out in assay [3]: Ezrin (EZR), EZR (gene 7430)
Briefly: LTEA_HepaRG_EZR: Life Technologies and Expression Analysis (LTEA) Assay for Ezrin (EZR) using HepaRG (AID 2283491). The procedure, abridged:
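EZR transcript levels came from Fluidigm qRT-PCR and were normalized to three housekeeping genes after 48 h chemical exposure of HepaRG cells. Dosing used an 8-point half-log series with a 100 uM top concentration in 0.5% DMSO, tested in duplicate; both directions were fitted versus vehicle.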

Read-out in assay [4]: Cytochrome P450 3A7 (Homo sapiens) (UniProt P24462)
Briefly: LTEA_HepaRG_CYP3A7: Life Technologies and Expression Analysis (LTEA) Assay for CYP3A7 using HepaRG (AID 2283492). The procedure, abridged: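 CYP3A7 transcript levels were read by TaqMan qRT-PCR on Fluidigm arrays after 48 h chemical exposure of human HepaRG cells, with housekeeping-gene normalisation. Eight half-log concentrations up to 100 uM in 0.5% DMSO were tested in duplicate.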

Read-out in another assay: CYP3A5 (gene 1577)
Briefly: LTEA_HepaRG_CYP3A5: Life Technologies and Expression Analysis (LTEA) Assay for CYP3A5 using HepaRG (AID 2283493). The procedure, abridged:
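mRNA induction or loss of CYP3A5 assessed in HepaRG after 48 h dosing, 100 uM top concentration, duplicate wells; TaqMan qRT-PCR with ACTB, GAPDH, POLR2A normalization; 0.5% DMSO as negative control.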

Read-out in assay [5]: Fatty Acid-Binding Protein 1 (FABP1), FABP1 (gene 2168)
Briefly: LTEA_HepaRG_FABP1: Life Technologies and Expression Analysis (LTEA) Assay for Fatty Acid-Binding Protein 1 (FABP1) using HepaRG (AID 2283494). The procedure, abridged: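 Differentiated human HepaRG cells exposed 48 h in serum-free induction medium to eight half-log concentrations up to 100 uM (0.5% DMSO), duplicate. FABP1 mRNA by qRT-PCR, normalised to ACTB, GAPDH, POLR2A; bidirectional fitting against DMSO.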

Read-out in assay [6]: Cytochrome P450 4A22 (Homo sapiens) (UniProt Q5TCH4)
Briefly: LTEA_HepaRG_CYP4A22: Life Technologies and Expression Analysis (LTEA) Assay for Cytochrome P450 4A22 (CYP4A22) using HepaRG (AID 2283495). The procedure, abridged: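 HepaRG, 48 h post-plating -> serum-free induction medium; dosed 48 h, duplicate, 8 conc. (100 uM top, half-log), 0.5% DMSO. Readout: CYP4A22 mRNA by qRT-PCR, ACTB/GAPDH/POLR2A normalization; gain/loss fit relative to DMSO.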

Read-out in assay [7]: Cytochrome P450 7A1 (Homo sapiens) (UniProt P22680)
Briefly: LTEA_HepaRG_CYP7A1: Life Technologies and Expression Analysis (LTEA) Assay for Cytochrome P450 7A1 (CYP7A1) using HepaRG (AID 2283496). The procedure, abridged: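 Gene expression endpoint in human HepaRG liver cells treated for 48 h with test chemicals (up to 100 uM, 0.5% DMSO). Values come from bidirectional concentration-response fitting versus DMSO.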

Read-out in assay [8]: Glutathione S-Transferase (GSTA2), GSTA2 (gene 2939)
Briefly: LTEA_HepaRG_GSTA2: Life Technologies and Expression Analysis (LTEA) Assay for Glutathione S-Transferase (GSTA2) using HepaRG (AID 2283497). The procedure, abridged:
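Differentiated human HepaRG cells were exposed in duplicate for 48 h in serum-free induction medium, 8 points from 100 uM top in half-log steps, 0.5% DMSO. GSTA2 mRNA was measured by TaqMan qRT-PCR, normalized to ACTB, GAPDH and POLR2A; bidirectional fit versus DMSO.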

Read-out in assay [9]: Glutamate-cysteine ligase catalytic (GCLC), GCLC (gene 2729)
Briefly: LTEA_HepaRG_GCLC: Life Technologies and Expression Analysis (LTEA) Assay for Glutamate-cysteine ligase catalytic (GCLC) using HepaRG (AID 2283498). The procedure, abridged: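 Differentiated HepaRG cells exposed 48 h in serum-free induction medium, eight-point half-log series topping at 100 uM in 0.5% DMSO, duplicates. GCLC mRNA by qRT-PCR normalized to ACTB, GAPDH and POLR2A, fitted bidirectionally versus DMSO.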

Sequence of Cytochrome P450 3A7 (Homo sapiens) (P24462 whole entry, looked up): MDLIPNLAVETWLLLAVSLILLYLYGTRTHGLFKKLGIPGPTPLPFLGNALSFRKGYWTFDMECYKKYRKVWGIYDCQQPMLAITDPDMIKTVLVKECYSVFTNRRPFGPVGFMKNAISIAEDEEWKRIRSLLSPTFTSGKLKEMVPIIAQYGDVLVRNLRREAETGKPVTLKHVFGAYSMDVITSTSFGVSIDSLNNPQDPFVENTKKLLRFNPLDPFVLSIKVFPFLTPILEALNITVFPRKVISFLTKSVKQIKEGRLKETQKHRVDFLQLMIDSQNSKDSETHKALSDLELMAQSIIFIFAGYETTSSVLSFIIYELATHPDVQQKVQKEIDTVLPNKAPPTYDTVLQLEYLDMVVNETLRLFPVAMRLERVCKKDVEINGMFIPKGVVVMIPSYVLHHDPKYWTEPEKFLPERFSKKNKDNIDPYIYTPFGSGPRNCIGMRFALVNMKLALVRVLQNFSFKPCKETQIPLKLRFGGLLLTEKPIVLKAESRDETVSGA

As for `CC(C)(c1ccc(O)cc1)c1ccc(O)cc1`, the outcome (in assay [1]; in assay [2]; in assay [3]; in assay [4]; with CYP3A5 (gene 1577); in [5]) was inactive. For the same compound, the call in assay [6], in assay [7], in assay [8] and in [9] was inactive. Moreover, in [5], the half-maximal activity concentration (AC50) is 50 µM (active).
As for `C[C@]12CC[C@@H]3c4ccc(O)cc4C[C@@H](CCCCCCCCCS(=O)CCCC(F)(F)C(F)(F)F)[C@H]3[C@@H]1CC[C@@H]2O` (stereo partly specified), the AC50 in [1] was 0.0848 µM (active); in [2], 0.119 µM (active); in assay [4], 24.9 µM (active); with CYP3A5 (gene 1577) it was 15.7 µM (active); in assay [5], 25.8 µM (active); in [7], 15 µM (active). The half-maximal activity concentration (AC50) in assay [8] is 28.1 µM (active); in assay [9], 19.9 µM (active). In addition, the compound was classed as inactive in assay [3] and in assay [6].
Consider `CCN(Cc1c(F)cccc1Cl)c1c([N+](=O)[O-])cc(C(F)(F)F)cc1[N+](=O)[O-]`, for which the AC50 in assay [1] was 14 µM (active); in [5] it was 38.7 µM (active); in assay [7], 50 µM (active); in assay [8], 11.7 µM (active); in [9], 50 µM (active). Also, the call (in assay [2]; in assay [3]; in [4]; with CYP3A5 (gene 1577); in assay [6]) was inactive.
In the case of `O=C(O)C1(C(=O)Nc2ccc(Cl)cc2Cl)CC1`, the AC50 in assay [1] was 31.6 µM (active); in assay [2] it was 50 µM (active); in [4], 91 µM (active); in assay [5], 77.5 µM (active); in assay [6], 80.7 µM (active); in [7] it was 77.8 µM (active). In addition, the AC50 in assay [8] was 48.8 µM (active); in [9] it was 50 µM (active). Besides, the call (in [3]; in the assay with CYP3A5 (gene 1577)) was inactive.
On to `CCCCCCC(C)OC(=O)COc1nc(F)c(Cl)c(N)c1Cl` (stereo unspecified), for which the compound was classed as inactive (in assay [1]; in assay [2]; in assay [3]; in [4]; with CYP3A5 (gene 1577); in assay [5]). The call in assay [6], in [7], in assay [8] and in assay [9] was inactive.
With `CC(=O)[C@H]1CC[C@H]2[C@@H]3CCC4=CC(=O)CC[C@]4(C)[C@H]3CC[C@]12C`, the AC50 in assay [1] was 82 µM (active); in assay [2], 50 µM (active); in assay [4], 30.1 µM (active); with CYP3A5 (gene 1577), 84.6 µM (active); in assay [5], 35.8 µM (active); in assay [6], 31.1 µM (active). Further, the results for the AC50 in assay [7], in assay [8] and in [9] were 26.8 µM (active), 34.5 µM (active) and 91.1 µM (active), respectively. Further, the compound was called inactive in assay [3].
In the case of `CSC(=O)c1cccc2nnsc12`, the outcome (in [1]; in [2]; in assay [3]; in assay [4]; in the assay with CYP3A5 (gene 1577); in assay [5]) was inactive. Moreover, the compound was called inactive in assay [6], in assay [7], in assay [8] and in assay [9].
`COC(=O)CSc1cc(N=c2sc(=O)n3n2CCCC3)c(F)cc1Cl`: the compound was classed as inactive (in assay [1]; in assay [2]; in assay [3]; with CYP3A5 (gene 1577); in assay [5]; in [6]). The call in assay [7], in assay [8] and in assay [9] was inactive. In addition, the AC50 in assay [4] was 16 µM (active).
In the case of `O=C(c1ccc(O)cc1O)c1ccc(O)cc1O`, the outcome (in assay [1]; in assay [2]; in assay [3]; in assay [4]; with CYP3A5 (gene 1577); in assay [5]) was inactive. Besides, the outcome in [6], in assay [7], in [8] and in assay [9] was inactive.
`CCOC(=O)C(C)Oc1ccc(Oc2cnc3cc(Cl)ccc3n2)cc1` (stereo unspecified): the result in assay [1], in assay [2], in assay [3] and in [9] was inactive. For the same compound, the AC50 in assay [4] is 0.571 µM (active); with CYP3A5 (gene 1577), 0.628 µM (active); in assay [5], 0.388 µM (active); in [6], 43 µM (active); in assay [7] it was 9.27 µM (active); in assay [8], 15 µM (active).
Take `O=C(O)c1ccccc1`: the result (in [1]; in assay [2]; in [3]; in assay [4]; with CYP3A5 (gene 1577); in [5]) was inactive. Further, the result in assay [6], in assay [7], in [8] and in assay [9] was inactive.
In the case of `CCCCOC(=O)C(C)Oc1ccc(Oc2ccc(C(F)(F)F)cn2)cc1` (stereo unspecified), the compound was called inactive (in assay [1]; in assay [2]; in [3]; in [4]; in the assay with CYP3A5 (gene 1577); in assay [5]). Besides, the result in assay [6], in [7], in assay [8] and in [9] was inactive.
For `CC(C)(C)[C@@H](O)[C@@H](Cc1ccc(Cl)cc1)n1cncn1`, the compound was called inactive (in assay [1]; in [2]; in assay [3]; with CYP3A5 (gene 1577); in [7]; in assay [8]). For the same compound, the compound was called inactive in assay [9]. Moreover, the AC50 in assay [4] is 5.85 µM (active); in [5] it was 50 µM (active); in [6], 27.8 µM (active).
In the case of `C#CCOC(=O)[C@@H](C)Oc1ccc(Oc2ncc(Cl)cc2F)cc1`, the compound was called inactive (in [1]; in assay [2]; in assay [3]; with CYP3A5 (gene 1577); in assay [7]; in assay [8]). In assay [9], the compound was called inactive. For the same compound, the AC50 in assay [4] is 50 µM (active); in assay [5], 64.4 µM (active); in assay [6] it was 13.2 µM (active).
With `CCCCOC(=O)[C@@H](C)Oc1ccc(Oc2ccc(C(F)(F)F)cn2)cc1`, the call (in assay [1]; in assay [2]; in assay [3]; in assay [4]; with CYP3A5 (gene 1577); in assay [5]) was inactive. For the same compound, the compound was classed as inactive in [6], in assay [8] and in assay [9]. Also, in [7], the AC50 is 34.2 µM (active).
As for `O=C(c1ccccc1)C1CCCCC1`, the compound was classed as inactive (in assay [1]; in assay [2]; in [3]; in [4]; with CYP3A5 (gene 1577); in assay [5]). In addition, the compound was called inactive in assay [6], in assay [7], in assay [8] and in assay [9].
For `CCC(C)OC(=O)N1CCCCC1CCO` (stereo unspecified), the compound was classed as inactive (in assay [1]; in assay [2]; in assay [3]; in assay [4]; with CYP3A5 (gene 1577); in assay [5]). Moreover, the result in assay [6], in assay [7], in assay [8] and in [9] was inactive.

Values taken from PubChem BioAssay (EPA / NIEHS).
